Source: PubChem BioAssay (NCATS)
Activity calls are given as the source filed them.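 Rule for the calls: active = compounds whose dose series gives a full or clear partial fitted curve of increased nuclear translocation; inconclusive = weak partial curve or effect only at the top dose; inactive = no dose-dependent translocation response.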

These molecules were tested against Glucocorticoid receptor (Homo sapiens) (UniProt P04150) (assay: GR-GFP Redistribution (AID 450)). Details: U2OS GR-GFP nuclear translocation, laser cytometry, 2 h; series mostly up to 20.6 µM.
Potency is the fitted concentration of half-maximal effect.

Sequence of Glucocorticoid receptor (Homo sapiens) (P04150 whole entry, looked up): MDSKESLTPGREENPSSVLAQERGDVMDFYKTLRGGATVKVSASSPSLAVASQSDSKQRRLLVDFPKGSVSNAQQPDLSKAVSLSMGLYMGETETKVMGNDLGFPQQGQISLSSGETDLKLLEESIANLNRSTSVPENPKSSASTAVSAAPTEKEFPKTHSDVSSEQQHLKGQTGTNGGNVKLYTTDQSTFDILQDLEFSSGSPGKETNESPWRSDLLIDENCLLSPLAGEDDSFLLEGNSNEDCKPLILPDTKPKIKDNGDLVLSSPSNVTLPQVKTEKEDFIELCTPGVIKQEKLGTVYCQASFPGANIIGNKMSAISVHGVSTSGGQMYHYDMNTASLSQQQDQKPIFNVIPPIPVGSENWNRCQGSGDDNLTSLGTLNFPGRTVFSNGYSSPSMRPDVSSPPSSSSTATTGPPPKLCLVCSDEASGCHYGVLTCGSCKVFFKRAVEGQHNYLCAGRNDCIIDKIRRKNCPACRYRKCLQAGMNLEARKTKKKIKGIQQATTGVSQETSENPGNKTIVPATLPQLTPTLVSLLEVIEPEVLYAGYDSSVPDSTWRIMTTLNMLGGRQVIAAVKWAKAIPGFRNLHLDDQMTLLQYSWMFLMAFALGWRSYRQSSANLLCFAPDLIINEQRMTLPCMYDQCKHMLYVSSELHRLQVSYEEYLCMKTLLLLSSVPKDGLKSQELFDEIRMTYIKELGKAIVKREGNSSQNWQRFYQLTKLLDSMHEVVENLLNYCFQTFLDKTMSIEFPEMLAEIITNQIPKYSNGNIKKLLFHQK

Potency, inactive:
CCC1(C)Cc2c(sc(NC(=O)CCC(=O)O)c2C#N)CO1 (stereo not given) > 20.6 µM
COc1ccc(/C(O)=C2/C(=O)C(=O)N(CCN3CCOCC3)C2c2ccccn2)cc1OC (stereo not given) > 20.6 µM
CCCC(=O)Nc1sc2c(c1C#N)CCCC2 > 20.6 µM
c1nc(NC2CCCCC2)c2[nH]cnc2n1 > 20.6 µM
COc1ccc(C(=O)c2oc3nc(C)cc(C)c3c2N)cc1 > 20.6 µM
Cc1nn(C)cc1CNC(=O)c1ccc(Br)o1 > 20.6 µM
C=C(C)Cn1c(-c2ccc(OC)cc2)nc2ccccc21 > 20.6 µM
O=C1NC(c2cccs2)Nc2ccccc21 (stereo not given) > 20.6 µM
CN(CCOC(=O)c1ccc2c(c1)OCCO2)Cc1ccccc1 > 20.6 µM
CC(C(=O)N1CCCCC1)N1C(=O)c2ccccc2C1=O (stereo not given) > 20.6 µM
COC(=O)c1nn2c(C(F)(F)F)cc(-c3ccc(Br)o3)nc2c1Br > 20.6 µM
Cc1cccn2c(=O)c3cc(C#N)c(=N)n(Cc4ccncc4)c3nc12 > 20.6 µM
NC(=O)c1ccccc1OCCOCCOCCOc1ccccc1C(N)=O > 20.6 µM
CC(=O)Oc1ccc2c(C)cc(=O)[nH]c2c1 > 20.6 µM
CC(C)C1C(C#N)=C(N)Oc2n[nH]c(C(C)(C)C)c21 (stereo not given) > 20.6 µM
CC(=O)Nc1n[nH]c(S(=O)(=O)Cc2ccc(Cl)cc2Cl)n1 > 20.6 µM
C=CCn1c(-c2ccc(OC)c(OC)c2)n[nH]c1=S > 20.6 µM
COC(=O)C1=C(C)N=C2SC(C)C(=O)N2C1c1cccc(F)c1 (stereo not given) > 20.6 µM
O=C(NCCCNCc1ccccc1)/C(=N\O)c1ccccc1 > 20.6 µM
CC1(C)Cc2[nH]c(=S)c(C#N)cc2CO1 > 20.6 µM
CCC(NC(=O)Nc1ccc(O)cc1)(C(F)(F)F)C(F)(F)F > 20.6 µM
CCOC(=O)COn1c(=O)c(-c2ccc(OC)c(OC)c2)[n+]([O-])c2ccccc21 > 20.6 µM
Cc1cc(=O)oc2cc(OCCSCCN3CCOCC3)ccc12 > 20.6 µM
CC(=O)N=C(N)Sc1nc2ccccc2[nH]1 > 20.6 µM
CN(C1CCS(=O)(=O)C1)S(=O)(=O)c1cccc2nsnc12 (stereo not given) > 20.6 µM
COc1ccc(NC(=O)c2c(C)cc(=O)oc2C)c(OC)c1 > 20.6 µM
Cn1c(=O)c2c(nc(N3CCN(Cc4ccccc4)CC3)n2CC(=O)c2ccccc2)n(C)c1=O > 20.6 µM
CCN(CC)CCN1C(=O)C(=O)/C(=C(/O)c2ccc(OC(C)C)cc2)C1c1ccncc1 (stereo not given) > 20.6 µM
COc1cccc(C(=O)N2CCN(Cc3ccccn3)CC2)c1OC > 20.6 µM
CC1=CC=CN2CC(O)CN=C12 (stereo not given) > 20.6 µM
CCC1=Nc2ccccc2NC2=C1C(=O)CCC2 > 20.6 µM
O=S1CCCSC1c1cccnc1 (stereo not given) > 20.6 µM
CC1(C)Cc2c(oc3ncn4ncnc4c23)CO1 > 20.6 µM
COC(=O)[C@@H](N)Cc1ccc(O)cc1 > 20.6 µM
c1cncc(Oc2cccc(Oc3cccnc3)c2)c1 > 20.6 µM
CCOC(=O)CC(C#N)c1cn(C)c2ccccc12 (stereo not given) > 20.6 µM
CCn1nnc(C(=O)O)c1C(=O)O > 20.6 µM
Cc1cc2c(c(=O)n1Cc1cccnc1)C(c1ccccc1)C(C#N)=C(N)O2 (stereo not given) > 20.6 µM
C=CCNc1nc(C)nc(OC)n1 > 20.6 µM
c1cncc(-c2nnc3sc(C4CCCCC4)nn23)c1 > 20.6 µM
